Among all 6,200 compounds or so, about 2,900 (47%) were called active. So high a share suggests a set chosen from earlier hits. This is one part of the list. Unmarked numbers belong to inactive results. Cut-off read from the data, not from the text of the source: active = inhibition above about 50%; inactive = the rest.
assay: Mycobacterium tuberculosis growth inhibition, primary screen (AID 1259343); details: inhibition: at 10 µM, active compounds read high; outcome: 10 uM

Row | Structure (SMILES) | inhibition
1 | CC(C)c1cc(C(=O)NC2CC2)nn1-c1nc2ccccc2s1 | 94.4% (active)
2 | COc1ccc(OCC(=O)Nc2cc(-c3cccs3)nn2-c2nc(C)cc(=O)[nH]2)cc1 | 99.1% (active)
3 | CCOc1ccc(OCCCOc2ccc(I)cc2)cc1 | 92.8% (active)
4 | Cc1nc2sc(C)c(C)n2c(=O)c1NC(=O)c1ccc(-c2ccccc2)cc1 | 34.6%
5 | CC(NS(=O)(=O)c1ccc(Cl)c(C(F)(F)F)c1)C1CC2CCC1C2 (configuration not stated) | inactive
6 | CCN=c1scc(C)n1N=Cc1cc(Br)c(O)c(Br)c1 | 84.4% (active)
7 | CCc1ccccc1Nc1nnc(SCC(=O)NC(C)C)s1 | 102% (active)
8 | CC(Nc1nc(-c2cccs2)nc2ccccc12)C1CCCO1 (configuration not stated) | -41.2%
9 | NC(=S)NN=Cc1ccc(-c2ccc(SC(F)F)cc2)o1 | 103% (active)
10 | CN(Cc1ccccc1)c1cccc(-n2ccnc2)n1 | 3.53%
11 | CN(CC1CCCO1)S(=O)(=O)c1ccc(C(=O)Nc2ccc3sccc3c2)cc1 (configuration not stated) | 92% (active)
12 | Cc1cc2nn(-c3ccc(C(C)C)cc3)nc2cc1N | 14.7%
13 | COCc1cc(C)nc(N/N=C\c2ccccc2[N+](=O)[O-])c1C#N | -18.7%
14 | CCc1cc(=O)[nH]c(-n2nc(C)cc2NC(=O)c2cc(=O)c3ccccc3o2)n1 | 34.9%
15 | Cc1cc2ncn(CCCOc3ccccc3)c2cc1C | 36.7%
16 | CC(NC(=O)c1cccs1)c1ccc(C(F)(F)F)cc1 (configuration not stated) | 69.9% (active)
17 | CCc1ccc(NC(=O)COC(=O)c2cc(C(C)=O)n3ccccc23)cc1 | 65% (active)
18 | O=C(O)CCCSc1ncnc2sc3c(c12)CCCC3 | 51% (active)
19 | Cc1cc(C=Cc2ccc3cc(N(C)C)ccc3[n+]2C)c(C)n1-c1ccccc1 | inactive
20 | O=C(C=Cc1cccs1)NCc1ccc2c(c1)OCO2 | -6.77%
21 | Cc1ncc(CN2CCCC(C(=O)Nc3cccc(-c4ccc(F)cc4)c3)C2)s1 (configuration not stated) | 61.6% (active)
22 | O=c1c(Cl)c(N2CCN(c3ccccc3)CC2)cnn1Cc1ccccc1Cl | 17.9%
23 | CCc1c(C)sc2[nH]c(=S)n(C)c(=O)c12 | 24.5%
24 | Cn1cc(C(=O)Nc2ccc(Oc3cccc(C#N)c3)cc2)ccc1=O | 23.5%
25 | O=S(=O)(Nc1ccc(Br)cc1Br)c1ccc(Cl)s1 | 86.1% (active)
26 | CC1NC(=S)N(c2ccc(-c3cn4ccsc4n3)cc2)C1=O (configuration not stated) | 46.5%

Row | Structure (SMILES) | inhibition
27 | CCn1c2ccccc2c2nc3ccccc3nc21 | -25.2%
28 | Cc1sc2ncnc(SCC(=O)c3ccc(Cl)s3)c2c1C | 13.9%
29 | Cc1nc2ccc(I)cn2c1C=NNc1ccc(Cl)cc1 | 17.7%
30 | CC(=O)Oc1ccc(CN2C(=O)C(CCc3ccccc3)ON=C2c2cnccn2)cc1 (configuration not stated) | 41.4%
31 | Cc1ccc(NC(=O)CC(=O)N2CCC(C(O)CC(C)C)CC2)cc1Cl (configuration not stated) | 88.3% (active)
32 | CCOc1cc2c(cc1CNc1ccc(C#N)cn1)OC(C)C2 (configuration not stated) | 19.6%
33 | O=C(C=Cc1ccc(Br)o1)NC1CCCCCC1 | 89.5% (active)
34 | COc1ccc(-c2coc3cc(O)cc(O)c3c2=O)cc1 | 88.5% (active)
35 | CCOC(=O)C(C)Sc1ncnc2c1nnn2-c1ccc(F)cc1 (configuration not stated) | 60% (active)
36 | COc1ccc(-c2noc(CSc3nnc(-c4ccc5c(c4)OCO5)o3)n2)cc1OC | 78.9% (active)
37 | C/C=C/c1c(F)c(F)c(Oc2ccc(C=O)cc2)c(F)c1F | 88.6% (active)
38 | c1ccc2c(NCCNc3ncnc4ccccc34)cccc2c1 | 69.3% (active)
39 | O=C(NCc1ccccc1F)C(C1CCCC1)N1CCN(C(=O)c2ccc(C(F)(F)F)cc2)CC1 (configuration not stated) | -35.5%
40 | Cc1nc(-c2ccc(NC(=O)COC3CCCCC3)cc2)cs1 | 95% (active)
41 | Cc1cc(C=NNC(N)=S)c(C)n1CC(F)(F)F | 4.28%
42 | CCCc1ncc(CN2CCC(C(=O)Nc3cccc(-c4cccc(F)c4)c3)CC2)cn1 | inactive
43 | O=C(C=Cc1ccc(OC(F)F)cc1)c1ccc(O)cc1 | 81.8% (active)
44 | COC(=O)c1ccc(CSc2n[nH]c(=S)s2)o1 | inactive
45 | C(=Cc1ccccc1)C=NNc1ncnc2ccccc12 | 99.2% (active)
46 | CC(NS(=O)(=O)Cc1cccc(C(F)(F)F)c1)c1cccc(Br)c1 (configuration not stated) | 25.3%
47 | CCC(C)(C)C1CCC(NC(=O)c2cccc(-n3cnnn3)c2)CC1 (configuration not stated) | 24.6%
48 | CCCc1cc(=O)[nH]c(-n2nc(C)cc2NC(=O)Cc2cccs2)n1 | -25.1%
49 | Cc1sc2nc(-c3cccs3)nc(N3CCNC(C(N)=O)C3)c2c1C (configuration not stated) | 26%
50 | Cn1ccc(NS(=O)(=O)/C=C/c2ccc(Cl)cc2)n1 | 41.7%
51 | CN(C)C=NC1=NN(c2ccccc2)CC1 | -0.55%
52 | CC(C)NC(=O)c1ccc(OCc2cccs2)cc1 | -17.8%

Row | Structure (SMILES) | inhibition
53 | FC(F)Sc1ccc(NC(=S)NN2CCCCC2)cc1 | 28.6%
54 | Cc1nn(-c2ccccc2)c2[nH]cc(C(=O)Nc3ccccc3)c(=O)c12 | 53.1% (active)
55 | Cc1cc(NC(C)C(=O)N(C)Cc2ccccc2)ccc1Br (configuration not stated) | 50.4% (active)
56 | O=C(NC1(c2ccccc2)CC1)c1cc(COc2cccc(C(F)(F)F)c2)on1 | 88.1% (active)
57 | Cc1ccc(-n2nc(C)c3c(=O)c(C(=O)N4c5ccccc5CC4C)c[nH]c32)cc1 (configuration not stated) | 54.2% (active)
58 | CC(Nc1cccc(OC(F)(F)F)c1)C(=O)Nc1cccnc1Cl (configuration not stated) | -51.8%
59 | CCc1nc2sc3c(NCCN(C)C)ncnc3c2c2c1CCCC2 | 47.1%
60 | Fc1ccc(-c2nc3c(NCc4ccccc4)nccc3[nH]2)cc1F | 35.1%
61 | COc1ccc(C(=O)Nc2cc(C3CC3)nn2-c2nc(C)c(C)c(=O)[nH]2)c(OC)c1 | 90% (active)
62 | O=C(CSc1ncc(-c2ccc([N+](=O)[O-])cc2)[nH]1)NC(C(=O)O)(c1ccccc1)c1ccccc1 | -11.4%
63 | O=C1CC(c2ccc(Br)s2)c2cnn(C3CCCC3)c2N1 (configuration not stated) | 31.2%
64 | CCCSc1nnnn1-c1ccc(O)cc1 | 55% (active)
65 | O=C(c1csc(-c2cccnc2)n1)N1CCOC(c2ccc(Cl)cc2)C1 (configuration not stated) | 61% (active)
66 | O=C1N=c2ccccc2=C1N=Nc1nc(O)c(-c2c(O)[nH]c3ccccc23)s1 | -14%
67 | Cc1ccc(O)c(C(=O)N(C)Cc2ccccc2C(F)(F)F)c1 | 14.5%
68 | O=C(c1ccno1)N1CCC(Cc2ccc(F)cc2)CC1 | 56.4% (active)
69 | CC1(C)C2CCC1(C)C(NC(=O)Nc1nnc(C3CC3)s1)C2 (configuration not stated) | 41%
70 | CC(C)c1ccc(NC(=O)c2ccc(S(N)(=O)=O)cc2)cc1 | 2.35%
71 | Cc1cc(NC(=O)c2csc(-c3ccc(Cl)cc3)n2)n[nH]1 | 74.4% (active)
72 | COCC1(NC(=O)Nc2nc(-c3ccccc3)ns2)CCCC1 | 5.18%
73 | O=C1COc2ccc(C(=O)C=Cc3ccc4ccccc4c3)cc2N1 | 62.3% (active)
74 | Cc1cccc(C)c1-c1ccc(-c2nn[nH]n2)cc1 | 70.6% (active)
75 | Brc1cc(CNc2cccnc2N2CCCC2)cs1 | 21.1%
76 | CNC(=O)c1cnc(/C=C/C2=Cc3cc(Cl)ccc3OC2)s1 | 11.2%
77 | CC(C)(C)c1ccc(S(=O)(=O)/C=C/C#N)cc1 | 102% (active)
78 | O=C1NC(=S)SC1=Cc1cccc(C(F)(F)F)c1 | 14.4%

Row | Structure (SMILES) | inhibition
79 | COc1ccc2c(c1)OCC(Cc1ccc(OC)c(OC(C)=O)c1)C2=O (configuration not stated) | 96.6% (active)
80 | c1ccc(CSc2ncnc3c2nnn3Cc2ccccc2)cc1 | -43.1%
81 | COc1ccc(C(NC(=O)c2ccc(C)s2)C2CC2)cc1 (configuration not stated) | 83.9% (active)
82 | OC(CN1CCOCC1)Cn1c2ccc(Br)cc2c2cc(Br)ccc21 (configuration not stated) | 86.8% (active)
83 | Oc1c(C(c2ccc(Cl)cc2)N2CCCC2)ccc2cccnc12 (configuration not stated) | 92% (active)
84 | S=C(NN=Cc1cccs1)NC1CCCCC1 | 87.5% (active)
85 | Nc1ccc(Oc2ccc(Br)cc2)cc1 | 39.8%
86 | COc1ccc2cc(C3CN(CCC(F)(F)C(F)F)CCO3)ccc2c1 (configuration not stated) | 42.7%
87 | CN(Cc1ccc(Cl)cc1)Cc1cc2c(cc1O)CCC2 | 22.8%
88 | CCN1CCc2c(sc(NC(=O)c3ccc(C(C)=O)cc3)c2-c2nc3ccccc3s2)C1 | 5.96%
89 | O=C1N(c2ccc3c(c2)OCO3)C(c2ccc(Cl)cc2)C1(F)F (configuration not stated) | 89.3% (active)
90 | CCCCN(C)c1ccc(C(=O)N2CCc3sccc3C2)cc1 | 9.79%
91 | N#CC(=Cc1ccc([N+](=O)[O-])o1)c1nc(C2CC2)cs1 | -16.5%
92 | Nc1ncc(Cc2ccc(F)cc2)s1 | 93% (active)
93 | O=C1/C(=C\c2ccc(O)c(Cl)c2)CS(=O)(=O)C/C1=C/c1ccc(O)c(Cl)c1 | -0.82%
94 | Cc1ccc(-c2nc(N3CCN(CCO)CC3)ncc2-c2ccccc2C)cc1 | -0.32%
95 | c1cc(NC2CCCCCCC2)cc(-n2ccnc2)c1 | 56% (active)
96 | CNC(=S)Nc1ccc(Nc2ccccc2OC)cc1 | 72.1% (active)
97 | CC(=NNC(N)=S)C1=CC(C)(C)CCC1 | 90.9% (active)
98 | Cc1cc(=O)[nH]c(-n2nc(C3CC3)cc2NC(=O)c2ccc(F)cc2)n1 | 99.8% (active)
99 | CCN=c1scc(C)n1N=Cc1ccc(Br)cc1 | 10.9%
100 | CC(C)Cc1noc(-c2ccc(-c3ccc(O)cc3)nc2)n1 | 23.2%
101 | CCc1ccc(NC(=O)CSc2nc(=O)n3ccccc3n2)cc1 | -1.93%
102 | CN(Cc1ccc(F)cc1F)C(=O)NCc1cccc(C(F)(F)F)c1 | 91% (active)

Source: PubChem BioAssay AID1259343 (VanderVen Lab, College of Veterinary Medicine, Cornell …, 2017)
